Values without a mark were called inactive. Active and inactive are the calls of the source.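 Rule for the calls: active = blocks over 70% of labeled estradiol binding at 10 µM, or over a set limit at 100 nM; inactive = the rest.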

Estrogen receptor beta (Homo sapiens), sequence (Q92731 whole entry, looked up): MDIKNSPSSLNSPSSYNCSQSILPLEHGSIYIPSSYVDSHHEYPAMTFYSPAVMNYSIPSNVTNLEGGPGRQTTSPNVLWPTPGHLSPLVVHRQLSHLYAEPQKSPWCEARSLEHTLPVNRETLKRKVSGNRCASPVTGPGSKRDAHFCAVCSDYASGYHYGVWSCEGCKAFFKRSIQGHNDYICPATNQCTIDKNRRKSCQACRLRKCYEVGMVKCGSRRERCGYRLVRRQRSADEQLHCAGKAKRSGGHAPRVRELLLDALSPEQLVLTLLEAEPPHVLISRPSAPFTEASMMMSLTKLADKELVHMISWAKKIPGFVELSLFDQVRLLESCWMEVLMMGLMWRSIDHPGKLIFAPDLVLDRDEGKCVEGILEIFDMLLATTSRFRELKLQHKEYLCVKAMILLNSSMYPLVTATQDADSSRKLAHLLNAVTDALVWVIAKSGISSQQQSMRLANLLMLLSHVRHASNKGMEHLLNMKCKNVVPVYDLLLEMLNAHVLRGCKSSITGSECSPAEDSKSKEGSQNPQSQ

This experiment concerns the target Estrogen receptor beta (Homo sapiens) (UniProt Q92731). Put plainly: ERbeta ligand binders by competition, primary screen, cell-based, Cos7 ERbeta-GFP, flow cytometry (AID 1210).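 Note: 0% = DMSO vehicle wells and 100% = complete loss of labeled estradiol signal.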 The settings on record: fluorescent estrogen binding, at 10 µM, active compounds read high.
As for `CCOc1cc2c(c([N+](=O)[O-])c1)NC(c1ccccc1)C1CC=CC21` (stereo unspecified), the inhibition is 17%.
On to `O=C(O)c1ccc2c(c1)C1C=CCC1C(c1cccc([N+](=O)[O-])c1)N2` (stereo unspecified), for which the inhibition was 33%.
As for `COc1nnc(-c2ccc(C(=O)N3C[C@@H]4C[C@H](C3)c3cccc(=O)n3C4)cc2)c2ccccc12`, the figure is 34%.
As for `O=c1cc(-c2ccc(O)c(-c3c(O)cc(O)c4c(=O)cc(-c5ccc(O)cc5)oc34)c2)oc2cc(O)cc(O)c12`, the figure is 76% (active).
As for `CC1(C)C=C(c2ccc(O)cc2)CC(C)(C)N1`, the figure is 43%.
Regarding `Nc1ccc2nc(-c3cc(Cl)c(N)c(Cl)c3)[nH]c2c1`, the inhibition was 10%.
To `COc1ccc(C2Nc3ccccc3C(=O)N2c2ccccc2)cc1CSc1ccccn1` (stereo unspecified) belongs 60%.
Consider `CCCOc1cc(OCCC)c2c3c(c(=O)oc2c1)CCCC3`, for which the inhibition was 20%.
To `O=C(OC1CCCCC1)c1ccc2c(c1)C1C=CCC1C(C(=O)O)N2` (stereo unspecified) belongs 7%; to `CC(C)C1Nc2ccc(C(=O)O)cc2C2C=CCC21` (stereo unspecified), 35%.
To `CCC(Oc1ccc2c3c(c(=O)oc2c1C)CCC3)C(=O)OC` (stereo unspecified) belongs 15%.
Consider `COC(=O)c1ccc(OCc2c(C)noc2C)cc1`, for which the inhibition is 0%.
In the case of `COc1cc([C@@H]2Nc3ccc(S(=O)(=O)Nc4ccccc4F)cc3[C@@H]3C=CC[C@@H]32)cc(OC)c1OC`, the inhibition was 11%.
In the case of `CCc1cc2c3c(c(=O)oc2cc1OCC(=O)O)CCCC3`, the inhibition was 20%.
For the compound `O=C(COC(=O)C1CC2C=CC1C2)NCc1ccco1` (stereo unspecified), the inhibition is 25%.
To `COc1cc(-c2nc3ccc4ccccc4c3c3c2CCC3)cc(OC)c1O` belongs 64%.

One may read the inhibition as the change of the read-out against control, counted positive when it falls.

The values are drawn from PubChem BioAssay AID1210 (NMMLSC, 2008).
